This is part of a sample that, as a whole, favours compounds with a hit. Of some 83,000 tested, about 20% had one in any assay.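 A percent growth of 40 corresponds to 60% growth inhibition; 0 means no net growth; -100 means all cells died. Active threshold: below 10.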 Calls of active or inactive are those of the source.

Test systems include RPMI-8226 leukemia; OVCAR-8 ovarian; OVCAR-5 ovarian; OVCAR-4 ovarian; SK-OV-3 ovarian; IGROV1 ovarian; OVCAR-3 ovarian; HS 578T breast; NCI/ADR-RES ovarian; T-47D breast; MDA-MB-435 melanoma; SW-620 colon; MCF7 breast; HCT-116 colon; HCC-2998 colon; KM12 colon; MDA-MB-468 breast; SR leukemia; BT-549 breast.
Holding throughout (assay): NCI-60 one-dose screen, 48 h (100 = growth as untreated, 0 = no growth, -100 = all killed)
Conditions in all cases: 10 µM unless noted

For `O=C1C(=Nc2ccc(F)c(Cl)c2)c2cccc3cccc1c23`, the growth in the test with RPMI-8226 leukemia was 8.45% (active); with OVCAR-8 ovarian it was 3.58% (active); in the test with OVCAR-5 ovarian, 94.7% (inactive); with OVCAR-4 ovarian it was 86.1% (inactive); with SK-OV-3 ovarian it was 87.4% (inactive); with IGROV1 ovarian, 66.4% (inactive). The growth in the test on OVCAR-3 ovarian was 25.3% (inactive); with HS 578T breast, 89.9% (inactive); in the test with NCI/ADR-RES ovarian it was 84.1% (inactive); with T-47D breast it was 45.3% (inactive); in the test with MDA-MB-435 melanoma, -42% (active); in the test with SW-620 colon, 35.8% (inactive). For the same compound, the growth is 16.1% (inactive) in the test on MCF7 breast; 19% (inactive) in the test on HCT-116 colon; 108% (inactive) in the test on HCC-2998 colon; 55% (inactive) in the test on KM12 colon; 88.4% (inactive) in the test with MDA-MB-468 breast.
On to `CCOC(=O)C1=C(N)N(c2ccccc2)C2=C(C(=O)CC(C)(C)C2)C1c1cccc(Cl)c1Cl` (stereo not given), for which the growth is 56.3% (inactive) in the test with SR leukemia; 59.4% (inactive) with OVCAR-8 ovarian; 87.6% (inactive) in the test with OVCAR-5 ovarian; 65.8% (inactive) in the test with OVCAR-4 ovarian; 82% (inactive) in the test with SK-OV-3 ovarian; 83.6% (inactive) in the test with IGROV1 ovarian. The growth was 87.4% (inactive) with OVCAR-3 ovarian; 51% (inactive) with NCI/ADR-RES ovarian; 71.6% (inactive) in the test on T-47D breast; 68.8% (inactive) with BT-549 breast; 87.8% (inactive) with MDA-MB-435 melanoma; 60% (inactive) in the test with MCF7 breast. Besides, the growth is 40.1% (inactive) in the test with HCT-116 colon, 86.9% (inactive) in the test with HCC-2998 colon, 76.6% (inactive) with KM12 colon and 47.8% (inactive) with MDA-MB-468 breast.
As to `Brc1ccc(N/N=C/c2c[nH]c3ccc(Br)cc23)nc1`, the growth with SR leukemia was -26.2% (active); with OVCAR-8 ovarian it was 3.48% (active); with OVCAR-5 ovarian, -25.8% (active); in the test with SK-OV-3 ovarian, -12.7% (active); in the test on IGROV1 ovarian it was -25.6% (active); with OVCAR-3 ovarian, -2.41% (active). Also, the growth in the test on HS 578T breast was -17.2% (active); in the test with NCI/ADR-RES ovarian it was -24.5% (active); in the test with T-47D breast, 1.46% (active); in the test on BT-549 breast it was -22.6% (active); in the test with MDA-MB-435 melanoma, -25% (active); in the test on SW-620 colon, -71.3% (active). The growth with HCT-116 colon is -72.9% (active); in the test with HCC-2998 colon, -94% (active); with KM12 colon it was -57% (active); with MDA-MB-468 breast, -63.5% (active).
Regarding `COc1cc2c(c(OC)c1OC)C(=O)CC(c1cccc(NC(=O)c3cc(N)ccc3Cl)c1)O2` (stereo not given), the growth is 40.2% (inactive) in the test with RPMI-8226 leukemia; 18.8% (inactive) in the test on OVCAR-8 ovarian; 100% (inactive) in the test on OVCAR-5 ovarian; 52.7% (inactive) in the test with OVCAR-4 ovarian; 65.6% (inactive) with SK-OV-3 ovarian; 72.9% (inactive) in the test on IGROV1 ovarian. The growth in the test with OVCAR-3 ovarian is 33.8% (inactive); with HS 578T breast it was 80.6% (inactive); in the test on NCI/ADR-RES ovarian it was 20.5% (inactive); in the test on T-47D breast, 35.4% (inactive); with BT-549 breast, 23.3% (inactive); in the test with MDA-MB-435 melanoma, -41.3% (active). The growth with SW-620 colon is 37.4% (inactive); in the test with MCF7 breast it was 14% (inactive); in the test with HCC-2998 colon it was 95.7% (inactive); in the test with KM12 colon, 49.2% (inactive); in the test on MDA-MB-468 breast, 5.35% (active).
Take `COc1ccc(C(=O)/C=C/c2cccc3ccccc23)cc1S(N)(=O)=O`: the growth was -10.6% (active) with RPMI-8226 leukemia; -13.6% (active) with OVCAR-8 ovarian; 1.13% (active) in the test with OVCAR-5 ovarian; 43.5% (inactive) with OVCAR-4 ovarian; 44.7% (inactive) with SK-OV-3 ovarian; 38.7% (inactive) in the test with IGROV1 ovarian. Further, the growth was -50.7% (active) in the test on OVCAR-3 ovarian; 55.2% (inactive) in the test on HS 578T breast; 15.1% (inactive) in the test on NCI/ADR-RES ovarian; -2.6% (active) in the test on T-47D breast; 5.32% (active) in the test on MDA-MB-435 melanoma; -16.1% (active) with SW-620 colon. For the same compound, the growth in the test on MCF7 breast was -60.3% (active); with HCT-116 colon, -91.9% (active); in the test on HCC-2998 colon, -70.2% (active); in the test with KM12 colon, -61.2% (active); in the test with MDA-MB-468 breast, -55.7% (active).
For `N#Cc1c(-c2cccc(Cl)c2Cl)cc(-c2c[nH]c3ccccc23)[nH]c1=O`, the growth in the test on SR leukemia is 42.3% (inactive); in the test on OVCAR-8 ovarian it was 72.5% (inactive); in the test on OVCAR-5 ovarian, 83.9% (inactive); in the test on OVCAR-4 ovarian, 75.2% (inactive); with SK-OV-3 ovarian, 94.4% (inactive); with IGROV1 ovarian, 71% (inactive). The growth was 86.1% (inactive) in the test on OVCAR-3 ovarian; 76.5% (inactive) with NCI/ADR-RES ovarian; 63.4% (inactive) with T-47D breast; 24.3% (inactive) in the test on BT-549 breast; 57.7% (inactive) with MDA-MB-435 melanoma; 35.8% (inactive) with MCF7 breast. The growth in the test with HCC-2998 colon is 88.1% (inactive); in the test with KM12 colon, 64.3% (inactive); with MDA-MB-468 breast, 46.5% (inactive).
Consider `COc1ccc(C(=O)/C=C/c2ccc(Cl)c(Cl)c2)cc1S(N)(=O)=O`, for which the growth with RPMI-8226 leukemia was -6.75% (active); in the test with OVCAR-8 ovarian, -45.3% (active); in the test on OVCAR-5 ovarian, 10.7% (inactive); in the test with OVCAR-4 ovarian, 34.6% (inactive); in the test on SK-OV-3 ovarian it was 52.5% (inactive); in the test with IGROV1 ovarian, 11.1% (inactive). The growth in the test with OVCAR-3 ovarian was -23.5% (active); in the test with HS 578T breast, 86.9% (inactive); in the test on NCI/ADR-RES ovarian, 14.8% (inactive); in the test with T-47D breast, -54.7% (active); in the test on MDA-MB-435 melanoma it was 2.27% (active); with SW-620 colon it was -48.8% (active). Also, the growth was -48.7% (active) in the test with MCF7 breast; -96.2% (active) with HCT-116 colon; -74.1% (active) with HCC-2998 colon; -46.7% (active) in the test with KM12 colon; -19.4% (active) with MDA-MB-468 breast.
With `CC(=O)Oc1ccc(/C=C/C(=O)N[C@@H](Cc2ccccc2)C(O)C(=O)NCc2ccccc2)cc1OC(C)=O` (stereo not given in full), the growth in the test with RPMI-8226 leukemia was 69.8% (inactive); in the test with OVCAR-8 ovarian, 75.9% (inactive); with OVCAR-5 ovarian it was 113% (inactive); in the test with OVCAR-4 ovarian it was 77.3% (inactive); with SK-OV-3 ovarian, 91.5% (inactive); in the test with IGROV1 ovarian, 62.5% (inactive). Moreover, the growth was 84.7% (inactive) with OVCAR-3 ovarian; 84.8% (inactive) in the test on HS 578T breast; 104% (inactive) with NCI/ADR-RES ovarian; 90.9% (inactive) in the test on T-47D breast; 81.6% (inactive) with BT-549 breast; 71.7% (inactive) in the test with MDA-MB-435 melanoma. Further, the growth was 93.2% (inactive) in the test with SW-620 colon; 81.9% (inactive) with MCF7 breast; 78.4% (inactive) in the test on HCT-116 colon; 96.3% (inactive) in the test on HCC-2998 colon; 86.3% (inactive) with KM12 colon; 78.1% (inactive) with MDA-MB-468 breast.
Turning to `COc1ccc(C2=NN(C(C)=O)C(c3ccc(OCc4ccc(Cl)cc4)c(OC)c3)C2)cc1OC` (stereo not given), the growth is 52.4% (inactive) in the test on SR leukemia; 43.5% (inactive) in the test with OVCAR-8 ovarian; 79.8% (inactive) in the test with OVCAR-5 ovarian; 84.9% (inactive) with SK-OV-3 ovarian; 49% (inactive) in the test with IGROV1 ovarian; 41.4% (inactive) in the test on OVCAR-3 ovarian. The growth in the test on HS 578T breast was 56.3% (inactive); in the test with NCI/ADR-RES ovarian it was 56.1% (inactive); in the test on T-47D breast it was 10.2% (inactive); with BT-549 breast it was 33.8% (inactive); in the test with MDA-MB-435 melanoma, 43% (inactive); in the test on SW-620 colon it was 61.2% (inactive). Also, the growth in the test with MCF7 breast was 20.1% (inactive); in the test with HCT-116 colon, 35.3% (inactive); with HCC-2998 colon it was 83.4% (inactive); in the test with KM12 colon it was 39% (inactive); in the test with MDA-MB-468 breast, 31.1% (inactive).

These data come from PubChem BioAssay (NCI).
